In PubChem BioAssay (NCATS):
Results filed as inconclusive are left out. Entries that show only a call come without a potency. The source made the active and inactive calls. Calls come from the whole dose curve; as a rule, active = well fitted inhibition curve with a large enough effect; inconclusive = small, poorly fitted or top-dose-only effect; inactive = no such curve, though single readings can be large or run the other way.

Each compound was assayed against Retinaldehyde dehydrogenase 3 (Homo sapiens) (UniProt P47895) (assay: qHTS for Inhibitors of the Aldehyde Dehydrogenase Family (ALDH1A3) Primary screen (AID 2061315)). Conditions: ALDH inhibition qHTS; series mostly up to 56 µM.

| SMILES | Potency |
| --- | --- |
| CCCn1c(C)nc2c(NC(C)CCCN(CC)CC)nc(C)nc21 (stereo not given) | inactive |
| C[C@@]12CC[C@@H]3[C@@](CC[C@H]4[C@@]3(C)CCC[C@@]4(C)C(=O)O)(CC1=O)C2 | inactive |
| N[C@H](C(=O)Nc1ccc(Cl)cc1C(=O)c1ccc[nH]1)c1ccccc1 | inactive |
| CN1CCN(c2cc(-c3cc(O)c4ncccc4c3)ccn2)CC1 | inactive |
| COC(=O)C1=CO[C@@H](O[C@@H]2O[C@H](CO)[C@@H](O)[C@H](O)[C@H]2O)[C@H]2[C@@H]1[C@H](O)[C@H](O)[C@]2(C)O | inactive |
| CC(Cc1cnccn1)Nc1cnc2c(O)ccc(C(=O)O)c2c1 (stereo not given) | inactive |
| COc1ccc(CCC(=O)c2c(O)cc(O)cc2O[C@@H]2O[C@H](CO)[C@@H](O)[C@H](O)[C@H]2O)cc1 | inactive |
| C=C1C(=O)OC2/C=C(\C)CC/C=C(\C(=O)O)CC/C=C(\C)CCC12 (stereo not given) | inactive |
| Brc1sc2c(c1-c1nc3ccccc3s1)CCNC2 | inactive |
| c1nc(NCCC2CCCO2)c2cc(-c3ccc4c(c3)OCO4)ccc2n1 (stereo not given) | inactive |
| CC(=O)N1CCN(S(=O)(=O)c2ccc3c(c2)CC(=O)N3)CC1 | inactive |
| O=C(O)CCc1cc(F)c(S(=O)(=O)N2CCN(S(=O)(=O)c3ccc4c(c3)OCCO4)CC2)cc1F | inactive |
| O=C(O)c1ccc2c(c1)C(=O)N([C@H](Cc1c[nH]c3ccccc13)C(=O)O)C2=O | inactive |
| COc1ccc(C(=O)Nc2nc(-c3ccccc3)cs2)c(NS(=O)(=O)c2ccc(C)cc2)c1 | inactive |
| O=C1CCCC2=C1C(c1[nH]ncc1Cl)N=C(Nc1ccccn1)N2 (stereo not given) | inactive |
